Assay outcomes (PubChem)
Rows were chosen to be rich in hits. Some 1.8% of all compounds tested hit in one or more screens of this group.
GALR2 blocker: GALR2 antagonists in receptor-expressing cells, primary screen; Galanin receptor type 2 (Homo sapiens), O43603; antagonist mode; inhibition, % at 4 µM; hit rate 0.39% among 140,000; in the data active = inhibition above about 27%;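 also: cells stimulated with galanin 1-16 at roughly its EC80; 0% = agonist challenge control and 100% = basal control without agonist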
Target sequence (O43603 whole entry, looked up): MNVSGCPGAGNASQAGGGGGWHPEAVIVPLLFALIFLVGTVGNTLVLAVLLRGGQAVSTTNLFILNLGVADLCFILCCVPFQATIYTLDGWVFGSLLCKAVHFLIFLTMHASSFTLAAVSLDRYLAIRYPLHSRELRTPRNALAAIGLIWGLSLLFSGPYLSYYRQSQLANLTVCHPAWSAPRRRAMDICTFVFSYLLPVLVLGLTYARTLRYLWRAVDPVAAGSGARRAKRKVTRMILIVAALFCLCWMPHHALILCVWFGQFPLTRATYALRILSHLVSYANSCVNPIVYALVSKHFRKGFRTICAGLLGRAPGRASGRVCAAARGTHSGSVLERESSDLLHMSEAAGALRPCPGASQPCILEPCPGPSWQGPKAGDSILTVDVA
S1P2 antag: human S1P2 receptor antagonists, primary screen, cell-based | Sphingosine 1-phosphate receptor 2 (Homo sapiens), O95136 | cell-based S1P2 antagonist assay, inhibition at 5 uM | inhibition, % at 5 µM | hit rate 0.21% among 97,000 | AID 736, 2007; in the data active = inhibition above about 45%;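 also: CRE beta-lactamase reporter cells expressing human S1P2 stimulated with S1P; 0% = agonist at EC80 alone and 100% = agonist plus reference antagonist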
GALR2 ag: GALR2 receptor agonists, primary screen, cell-based | activation, % (no concentration beside the values) | hit rate 0.48% among 140,000 | GALR2-expressing cells, agonist activation read-out | Galanin receptor type 2 (Homo sapiens), O43603; in the data active = activation above about 5%, passing the limit was not always enough;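 also: 0% = vehicle buffer wells and 100% = reference agonist at full effect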
S1P2 agonist: S1P2 receptor agonists, primary screen, cell-based; AID 729, 2007; S1P2-expressing cell line, agonist reporter read-out; hit rate 0.46% among 97,000; activation, % at 4.5 µM; in the data active = activation above about 16%;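 also: 0% = vehicle low control and 100% = maximal reference agonist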
MRP resist rev: reversal of MRP1-mediated doxorubicin resistance, primary screen, H69AR cells, doxorubicin co-treatment; differential viability (reversal), % at 10 µM; hit rate 0.04% among 85,000; AID 602, 2007; H69AR cells + 2 uM doxorubicin, CellTiter-Glo, 72 h;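 active = viability drop by adding the cancer drug above about 55%, with treated viability meeting a 40% cutoff, limit read from the data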;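 also: viability without doxorubicin minus viability with 2 µM doxorubicin for each compound; larger differential means the compound sensitizes cells more to doxorubicin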
MRP1 act: H69AR viability gain despite doxorubicin, primary screen, MRP-1 activator project, H69AR cells, CellTiter-Glo | viability rescue | viability increase, % at 10 µM | hit rate 0.61% among 140,000 | AID 799, 2007;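 active = viability gain under doxorubicin at or above a set limit, the compound median plus 3 SD, cut at about 4.7% in these data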;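 also: MRP-1 overexpressing cells given doxorubicin 25 µM after compound pretreatment; 18-22 h compound pretreatment then 72 h with doxorubicin before readout; 0% = doxorubicin-only wells and 100% = vehicle-treated cells without doxorubicin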
* = called active by the depositor; . = no result given.

SMILES	GALR2 blocker	S1P2 antag	GALR2 ag	S1P2 agonist	MRP resist rev	MRP1 act
Cc1ccc(C(=O)Nc2nc(=O)n(C(=O)CC(C)C)s2)cc1	1	19	-2	-6	.	3
O=C(NCCc1ccccc1)C(=O)c1c(-c2ccccc2)cc2ccccn12	4	.	0	.	.	8.3*
O=C(CSCc1ccccc1)Nc1ccc(F)c(F)c1	-5	.	-2	.	.	4.7*
COCCCn1c(SCC(=O)Nc2nnc(C)s2)nnc1-c1ccoc1C	-10	4	-3	-7	-23	-1
COc1ccc(N2CCN(c3nc(Cl)nc(N4CCOCC4)n3)CC2)cc1	-3	-16	-1	0	-8	8.8*
Cc1ccc2nc(Cl)c(CN(C(=O)c3cnccn3)C3CCCCC3)cc2c1	11	19	0	-4	.	-4
Cc1ccc(NC(=O)CSc2nnc(-c3cccs3)n2Cc2ccco2)cc1	1	6	-1	-5	13	6.1*
C=CCn1c(COc2ccc(Cl)cc2)nnc1SCC(=O)N/N=C/c1cccc(O)c1	-5	14	-1	-3	.	3
CCCCN(C(=O)Cc1cccs1)c1nnc(-c2cccnc2)s1	21	-9	-2	-3	22	5.8*
COc1ccccc1N=c1oc2cc(O)ccc2cc1C(=O)NCC1CCCO1 (stereo not given)	-15	-16	29*	16	-1	-1
Cc1ccc(-n2nc3c([n+]2[O-])CCc2c-3no[n+]2[O-])cc1	49*	.	-3	.	2	-3
CCC(C)(c1nnnn1-c1c(C)cccc1C)N(N=O)c1ccccc1Cl (stereo not given)	-7	.	-1	.	.	-3
CCc1nc(C)c(C#N)c2cc(OC)c(OC)cc12	-4	-50	-4	26*	-20	-1
CC1=CCC2C(=O)N(c3ccc(C)c(Br)c3)C(=O)C2C1 (stereo not given)	5	11	-2	-3	.	2
CCCn1c2ccccc2c2nnc(SC(CC)C(=O)Nc3cc(C)on3)nc21 (stereo not given)	-6	-38	1	30*	-27	-4
CCNc1cc2n(c(=O)n1)CCc1cc(OC)c(OC)cc1-2	-5	-28	-2	9	11	-3
Cc1ccc(-c2nnc(N3CCCCC3)c3ccccc23)cc1S(=O)(=O)NCC1CCCO1 (stereo not given)	-14	-40	0	1	4	-4
O=C(NN=C1CCCCCCCCCCC1)c1ccccc1F	-13	.	1	.	.	-2
CCOC(=O)N1CCC(NC(=O)C2CCCN(Cc3nc(-c4cccc(Cl)c4)oc3C)C2)CC1 (stereo not given)	25	61*	-1	-2	.	-3
Cc1cc(/C=C2/SC(=S)N(c3cccc(Cl)c3)C2=O)c(C)n1-c1cccnc1	12	74*	-2	-6	.	.
CC1CCc2c(C(=O)OCC(=O)Nc3cccc(S(=O)(=O)N4CCCCCC4)c3)csc2C1 (stereo not given)	-11	.	0	.	.	5.1*
CSc1nsc(/C=C/Nc2ccc(C)cc2)c1C#N	6	-34	1	6	6	-2
COc1cccc(N(CC(=O)N2CCN(C)CC2)S(=O)(=O)c2ccc(C)cc2)c1	6	-2	-1	-9	1	-3
CC(C)(CNC(=O)/C=C/c1ccc(F)cc1)CNC(=O)/C=C/c1ccc(F)cc1	3	.	-1	.	.	5.9*
Cc1ccc(N=C2NC(=O)CS2)c(C)c1	0	19	0	-2	1	0
SMILES	GALR2 blocker	S1P2 antag	GALR2 ag	S1P2 agonist	MRP resist rev	MRP1 act
CCC(Sc1nc(C)cc(=O)[nH]1)C(=O)Nc1nc(-c2ccccc2)cs1 (stereo not given)	10	-8	-2	-3	3	-1
C=CCOC(=O)C1=C(C)N=C2SCCC(=O)N2C1c1cccs1 (stereo not given)	-11	10	-1	1	5	-3
O=C1C(Cc2cccc([N+](=O)[O-])c2)SC(=Nc2ccccc2)N1c1ccccc1 (stereo not given)	6	.	-2	.	.	6.4*
Cc1cccc(NC(=O)C2CCCN(C(=O)Nc3ccccc3)C2)c1C (stereo not given)	0	4	-3	-5	9	-2
Cc1ccc(S(=O)(=O)/N=C(\CCl)N2CCOCC2)cc1	26	.	-2	.	0	-6
O=C(Cc1csc(-c2ccccc2)n1)Nc1ccc(C(F)(F)F)cc1	1	.	0	.	.	-1
COc1ccc(-c2nnc(SCC(=O)Nc3ccc4c(c3)OCCO4)n2N)cc1OC	-2	15	0	-6	.	0
CCOC(=O)COn1c(=O)c[n+]([O-])c2ccccc21	-19	-4	-2	0	-11	-2
CN(CC(=O)NCCc1ccc(Cl)cc1)S(=O)(=O)c1ccc2c(c1)c(=O)n(C)c(=O)n2C	2	19	-2	-7	4	6.1*
Cc1nnc(NC(=O)c2c(F)cccc2F)s1	7	22	-2	-4	-1	9.3*
O=C(CSc1nnc(-c2ccccc2)n1-c1ccc(Cl)cc1)N/N=C/c1ccco1	1	.	-1	.	.	5.2*
CCOC(=O)N1CCN(C(=O)CSCC(=O)Nc2nc(-c3ccc(-c4ccccc4)cc3)cs2)CC1	7	87*	0	-6	0	-5
CC(=O)N1CCN=C1SCc1ccccc1Cl	-16	23	-1	-4	2	3
O=C1CC(c2ccccc2)c2cc(O)ccc2O1 (stereo not given)	4	.	-1	.	.	5.1*
O=C(Nc1ccn(Cc2c(F)c(F)cc(F)c2F)n1)c1ccc(COc2cc(Cl)ccc2Cl)o1	-4	-1	-2	-4	.	3
NC1=NC(=O)/C(=C/c2cn(Cc3ccccc3)c3ccccc23)S1	3	.	5.3*	.	.	-1
COc1ccc(C(O)(C(=O)NNc2ccc(C)cc2)c2cccs2)cc1 (stereo not given)	-2	6	-1	-7	.	-4
Cc1nn(C)c(C)c1CN(C)S(=O)(=O)c1ccc2ccccc2c1	17	50*	-2	-2	22	-1
CCCn1c(NCc2c[nH]c3ccccc23)nc2ccccc21	2	-31	-1	21*	-6	-2
Cc1cccc(C)c1OCc1nnc(SCC(=O)Nc2nccs2)n1-c1ccccc1	-7	8	6.5*	0	-17	-1
CN(C(=O)Nc1ccccc1)C1CCS(=O)(=O)C1 (stereo not given)	-7	-2	-1	-4	24	-1
CC(C)NC(=O)C(=O)NCCc1ccc(Cl)cc1	-10	-10	0	1	19	4.8*
CCOC(=O)C1CCCN(C(=O)CN2C(=O)/C(=C/c3ccc(OC)cc3)Oc3ccccc32)C1 (stereo not given)	-6	.	0	.	.	2
Nc1c(C(=O)NCc2ccc3c(c2)OCO3)c2nc3ccccc3nc2n1CCCN1CCOCC1	-15	-38	32*	41*	-5	-4
Cn1nnnc1SCC(=O)N1c2ccccc2Sc2ccccc21	-5	15	-1	2	11	-3
CC1(C)CC(=O)C(C=NCCCn2ccnc2)=C(O)C1	14	1	-1	-4	8	-1
